Compound activity as filed in PubChem BioAssay.
CYP2C9 inhib: blocks human cytochrome P450 2C9; inhibition, % at 5 µM; 20% of 96,000 active; CYP2C9 Supersomes, luciferin-H conversion, luminescence; AID 777;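 active means blocking of liver enzyme CYP2C9 beyond about 50% at 5 µM, limit read from the data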
Target sequence (P11712 whole entry, looked up): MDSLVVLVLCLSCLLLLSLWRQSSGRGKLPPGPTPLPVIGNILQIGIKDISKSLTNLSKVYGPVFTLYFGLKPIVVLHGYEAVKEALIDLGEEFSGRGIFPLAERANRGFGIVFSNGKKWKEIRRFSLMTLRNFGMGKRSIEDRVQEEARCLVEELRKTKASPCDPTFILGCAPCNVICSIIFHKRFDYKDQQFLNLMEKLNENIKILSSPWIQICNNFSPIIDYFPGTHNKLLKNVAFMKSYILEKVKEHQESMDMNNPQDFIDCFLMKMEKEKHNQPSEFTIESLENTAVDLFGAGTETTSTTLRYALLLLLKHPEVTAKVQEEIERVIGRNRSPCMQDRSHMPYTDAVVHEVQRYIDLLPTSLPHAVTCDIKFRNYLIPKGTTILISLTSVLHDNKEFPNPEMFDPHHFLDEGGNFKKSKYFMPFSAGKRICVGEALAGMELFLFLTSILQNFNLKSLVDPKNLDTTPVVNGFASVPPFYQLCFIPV
CYP2C9 act: increases human cytochrome P450 2C9 activity | P11712 | recombinant CYP2C9, luciferin-H conversion, luminescence; stronger effect = higher value; factor 1 = untreated enzyme, 0 = blocked | activation factor at 5 µM | 1.4% of 96,000 active | AID 1024;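 active means activation factor of 2 or more for CYP2C9 at a 5 µM dose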;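 further: 0 = sulfaphenazole-blocked wells and 1 = vehicle-only wells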
CD11b adhes enh: enhancers of human CD11b/CD18 binding to fibrinogen. K562 CD11b/CD18 adhesion to fibrinogen, ATPlite luminescence. activation, % at 10 µM. 0.07% of 93,000 active;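 active means 10 µM primary screen giving 50% or more activity, confirmed by 40% or more on retest at that dose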
CD11b adhes inh: blocks human CD11b/CD18 adhesion to fibrinogen | 0.54% of 93,000 active | AID 1497 | K562 CD11b/CD18 adhesion to fibrinogen, ATPlite luminescence; Mn2+ added to activate the integrin | P05107+P11215 | inhibition, % at 10 µM;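 active means primary inhibition of 50% or more at 10 µM, then 40% or more on retest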
CYP2C19 activ: activators of human cytochrome P450 2C19; recombinant CYP2C19, luciferin-H EGE luminescence; stronger effect = higher value; 0 = fully inhibited enzyme, 1 = untreated enzyme; activation factor at 5 µM; 96,000 tested, under 10 active; AID 1025;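 active means activation factor of at least 2 at 5 µM in the primary screen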;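 further: 0 = wells with 2.5 mM tranylcypromine and 1 = vehicle-only wells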
CYP2C19 inhib: inhibitors of human CYP2C19. CYP2C19 Supersomes, luciferin-H EGE luminescence, 30 min. inhibition, % at 5 µM. 21% of 96,000 active. AID 778;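 active means CYP2C19 inhibition above a set limit at 5 µM in the primary screen, cut at about 50% in these data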;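 further: plate controls were negative control wells for no effect and 2.5 mM tranylcypromine positive control for full effect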
* = called active by the depositor; / = not tested or not shown. Hits are enriched below; roughly 28% of the tested compounds scored in any of these assays.

SMILES	CYP2C9 inhib	CYP2C9 act	CD11b adhes enh	CD11b adhes inh	CYP2C19 activ	CYP2C19 inhib
COc1ccc(N2C(=O)CSC2c2ccc3c(c2)OCO3)cc1 (stereo not drawn)	-21.5	1.2	-0.8	-7.9	0.1	89.0*
CC1(C)CSC(=S)N1S(=O)(=O)c1ccccc1	31.1	0.7	-1.6	-12.9	0.2	75.4*
O=C(Cc1ccccc1)Nc1nc(-c2cccs2)cs1	44.1	0.6	0.4	-1.2	0.5	48.6
O=C(CSc1nc2ccccc2[nH]1)Nc1c(F)cccc1F	41.0	0.6	1.6	-0.9	0.5	51.3*
COc1ccc(N2C(=O)C3[C@@H](C2=O)C2(Cl)C(Cl)=C(Cl)C3(Cl)C2(OC)OC)cc1 (stereo partly drawn)	/	/	5.5	-4.5	/	/
COc1ccc(CC(=O)Nc2cccc(C(=O)Nc3ccccc3C(=O)O)c2)cc1OC	/	/	1.6	-0.1	/	/
COc1ccc(C2(C(=O)NCCCN3CCOCC3)CCOCC2)cc1	-3.0	1	-8.5	3.8	1	3.4
FC(F)(F)c1cc(N2CCOCC2)nc(-c2ccccc2)n1	/	/	3.5	-27.8	/	/
Cc1onc(-c2c(F)cccc2Cl)c1C(=O)NC1CCSC1=O (stereo not drawn)	64.8*	0.4	-2.0	12.5	0.2	81.5*
O=C(CSc1nnc(Nc2ccccc2)s1)NCc1cccs1	/	/	0.8	-15.6	/	/
COc1cccc(OC)c1C(=O)N1CCN=C1SCc1cccnc1	15.7	0.8	-1.4	-17.6	0.6	43.8
FC(F)(F)c1cc(C(F)(F)F)c2ccc(N3CCN(c4ccc(Cl)cc4)CC3)nc2n1	27.7	0.7	/	/	0.8	15.2
O=C(Nn1c(-c2ccccc2)nc2ccccc2c1=O)C1CCC1	8.6	0.9	3.5	-4.1	0.9	13.3
Clc1ccc(Sc2oc(/C=N/n3cnnc3)cc2Br)cc1	5.4	0.9	-4.2	2.0	0.1	90.7*
CCOC(=O)c1ccc(NC(=O)c2cccc(S(=O)(=O)N3CCOCC3)c2)cc1	5.4	0.9	-3.2	39.9	0.8	17.8
N#Cc1c(N)c(C(=O)c2ccc(Br)cc2)n2c1CCC2	1.5	1	-1.7	-15.8	1	-2.6
COc1cccc(CC(NC(C)=O)C(=O)NC2CCN(S(=O)(=O)c3ccc4ccccc4c3)CC2)c1 (stereo not drawn)	-4.6	1	-2.0	1.2	1	-1.2
CCCc1cc(-c2nc(N)ncc2-c2ccc3c(c2)OCCCO3)c(O)cc1OC	68.3*	0.3	/	/	0.6	42.3
CC(C)N(Cc1nc(-c2ccccc2)no1)C(=O)C1CCCCC1	80.8*	0.2	-5.2	0.0	0.2	84.9*
CCCc1nnc(N2C(=O)c3cccc4cccc(c34)C2=O)s1	-202.6	3*	1.1	-3.0	1.1	-8.4
CC(C)Sc1n[nH]c2nc3c(c(=O)n12)C1(CCCC1)Cc1ccccc1-3	28.1	0.7	-6.4	25.0	1.1	-7.0
CCOCCCNC(=O)CCCOc1ccccc1	-1.0	1	-1.9	-14.1	0.9	7.9
O=C(NCc1cccs1)c1noc2c1CCCCC2	19.5	0.8	0.6	-13.4	0.9	5.1
c1ccc2c3c(cc(N4CCOCC4)c2c1)OC1(N2CCOCC2)CCCCC1O3 (stereo not drawn)	79.5*	0.2	-2.1	15.1	0	95.1*
COc1ccc(CN2C(=O)CN=C2Nc2cccc(C)c2C)cc1	39.9	0.6	0.9	-21.4	0.7	34.9
SMILES	CYP2C9 inhib	CYP2C9 act	CD11b adhes enh	CD11b adhes inh	CYP2C19 activ	CYP2C19 inhib
Cc1oc(C)c2c(=O)ccc3c(c12)OC(N)=C(C#N)C3c1ccc(F)cc1 (stereo not drawn)	34.6	0.7	-1.0	-13.4	0.5	50.1*
O=C(NCc1ccc2c(c1)OCO2)c1cccc([N+](=O)[O-])c1	24.9	0.8	4.3	-34.8	0.1	89.0*
Cc1sc(NC(=O)Cn2nc(C(F)(F)F)cc2C)c(C(=O)OC(C)C)c1C	61.9*	0.4	/	/	0.8	18.2
COc1ccc(C2C3=C(CC(C)(C)CC3=O)Nc3c2c(=O)[nH]c(=O)n3Cc2ccccc2)cc1OC (stereo not drawn)	0.3	1	2.9	-15.1	0.8	16.4
CC(C)(C)c1ccc(C(=O)OCCNC(=O)c2c(Cl)nc3ccccn23)cc1	92.4*	0.1	5.4	2.3	0.4	59.1*
Cc1cc(C)c(S(=O)(=O)N(C)CC(=O)NC2CCCC2)c(C)c1	-124.0	2.2*	-2.0	-12.2	0.2	80.3*
c1ccc(-c2cnnc(N3CCCCC3)n2)cc1	42.8	0.6	-3.0	-3.0	0.2	83.3*
O=C(Nc1ccc2c(c1)oc1ccccc12)N1CCOCC1	12.2	0.9	-1.5	2.1	0.6	35.7
Cc1[nH]n(CCC#N)c(=O)c1CC(=O)N1CCN(c2ccccc2)CC1	-25.9	1.3	-1.9	-10.7	1.1	-13.5
COc1ccc(CCCc2nnc(SCC(=O)Nc3cc(C)c(C)cc3Br)o2)cc1	83.2*	0.2	-0.3	-12.3	0.3	68.6*
CCOC(=O)N1CCN(c2nc(C(F)(F)F)nc3c(C)cc(C)cc23)CC1	-9.0	1.1	4.8	24.9	1.1	-7.2
Cc1noc(/C=C/N(C)C)c1S(=O)(=O)N1CCCC(C(=O)Nc2ccc3c(c2)OCO3)C1 (stereo not drawn)	67.0*	0.3	-11.9	3.2	0.5	48.5
COc1cc(C)c(C)cc1S(=O)(=O)N1CCCCC1c1cccnc1 (stereo not drawn)	23.8	0.8	4.6	6.0	0.2	81.1*
Cc1ccc(Cl)cc1N1CCN(CC(=O)NC2CCCc3ccccc32)CC1 (stereo not drawn)	/	/	-5.1	48.4	/	/
O=C(CCN1C(=O)COc2ccccc21)NCCN1CCN(c2cccc(Cl)c2)CC1	2.2	1	8.4	-20.2	0.9	13.8
Cc1ccc(CNC(=O)C23CN(Cc4ccccc4)CC2C(c2cccc([N+](=O)[O-])c2)=NO3)cc1 (stereo not drawn)	60.7*	0.4	5.4	1.1	0.1	88.2*
COc1ccc(Cl)cc1NC(=S)NCc1ccco1	-100.4	2*	/	/	0.3	71.1*
CC(Oc1ccc(C(C)(C)C)cc1)c1ccnc2nc(/N=C/N(C)C)nn12 (stereo not drawn)	13.0	0.9	-5.4	-0.7	0.9	6.1
COc1ccc(F)cc1S(=O)(=O)n1cc(C)nc1-c1ccccc1	-13.4	1.1	-2.3	-16.6	0.9	9.4
Cc1ccc(S(=O)(=O)NC(CC(=O)NC2CCCC2)c2ccco2)cc1 (stereo not drawn)	32.8	0.7	-1.9	4.7	0.4	58.2*
CCOC(=O)c1c(C#N)c(SCC(=O)Nc2ccc(OC)cc2)nc2c1CN(CC)CC2	97.5*	0	1.9	0.4	0.5	51.8*
CCC(CC)C(=O)c1c[nH]c(C(=O)NCCCN2CCOCC2)c1	13.3	0.9	/	/	1	4.5
CCOC(=O)CSCc1c(C#N)c2ccccc2n1C	-7.7	1.1	-1.0	0.9	0	99.7*
COc1ccc(Cl)cc1C(=O)Nn1c(C)nc2ccccc2c1=O	52.3*	0.5	/	/	0.4	57.0*
CCN1C(=O)CC(Sc2ccccc2N)C1=O (stereo not drawn)	41.3	0.6	-3.6	6.6	0.5	54.1*
